Measurements reported in PubChem BioAssay.
The source made the active and inactive calls. Unless noted, how the calls were made is not given here.

How the values were obtained:
[1] = system: Aerobactin synthetase IucA (Klebsiella pneumoniae); assay: inhibition of K. pneumoniae IucA enzyme – biochemical, Tocris library, absorbance (AID 1345561); conditions: purified IucA enzyme assay, absorbance (OD) read-out; stronger effect = lower value;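 tested at 8 µM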;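 further: 100% = enzyme without compound and 0% = no enzyme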
[2] = viability loss with induced miR-34 in A549 – imaging, A549 dox-inducible miR-34, nuclei and caspase counts, primary screen (AID 1347080;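 active means compounds whose cell count with miR-34 switched on is under 0.7 times the count with it off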); conditions: A549 miR-34 inducible, Hoechst nuclei count, 48 h
[3] = galactose survival enhancers in mitochondrial complex I cybrids – cell-based, galactose medium, ATP luminescence, primary screen (AID 1645843;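 active means z-score of at least 1.8 in each of two replicates, scored against plate mean and spread of sample wells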;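 further: positive z means more ATP and so rescue of galactose-driven cybrid death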); conditions: complex I mutant cybrid cells, 72 h, stronger effect = higher value
[4] = stronger effect = lower value, cell number ratio, induced over uninduced
[5] = measured here: relative caspase fold change +Dox/-Dox
[6] = measured here: total cells with miR-34 induction, stronger effect = lower value
[7] = measured here: total cells without miR-34 induction

With O=C1CN=C(c2cccc(Br)c2)c2oc3ccccc3c2N1 as the compound, how does the remaining activity [1] read?
Its remaining activity is 121% (inactive).

And the fold change [2, 4]?
Its fold change is 1.01 (inactive).

And the fold change [2, 5]?
Its fold change is 1.75.

What about the cell count [2, 6] of the same compound?
Its cell count is 2110.

What about the cell count [2, 7] of the same compound?
Its cell count is 2080.

What about the z-score [3] of the same compound?
The z-score was -0.285 (inactive).

Which results are given for CC(C)(C)NCC(O)COc1cccc2[nH]c(C#N)cc12 (centres undefined)?
remaining activity [1]: 115% (inactive); fold change [2, 4]: 0.911 (inactive); fold change [2, 5]: 1.8; cell count [2, 6]: 9030; cell count [2, 7]: 9910; z-score [3]: 0.025 (inactive)

Which results are given for N[C@]1(C(=O)O)CC[C@@H](C(=O)O)C1 (racemic)?
remaining activity [1]: 103% (inactive); fold change [2, 4]: 0.971 (inactive); fold change [2, 5]: 0.73; cell count [2, 6]: 7990; cell count [2, 7]: 8230; z-score [3]: 0.095 (inactive)

With COC(=O)CN1CN(c2ccccc2)C2(CCN(Cc3ccc4ccccc4c3)CC2)C1=O as the compound, how does the remaining activity [1] read?
The remaining activity was 120% (inactive).

And the fold change [2, 4]?
Its fold change is 0.912 (inactive).

What about the fold change [2, 5] of the same compound?
Its fold change is 0.824.

What about the cell count [2, 6] of the same compound?
Its cell count is 8960.

And the cell count [2, 7]?
The cell count was 9820.

And the z-score [3]?
Its z-score is 0.375 (inactive).

Which results are given for NC1(c2ccccc2Cl)CCCCC1=O (centres undefined)?
remaining activity [1]: 88.2% (inactive); fold change ([2]; stronger effect = lower value): 0.898 (inactive); fold change [2, 5]: 1.86; cell count [2, 6]: 9020; cell count [2, 7]: 10000; z-score [3]: 1.53 (inactive)

Which results are given for C=CCN1CC[C@]2(C)c3cc(O)ccc3CC1[C@@H]2C?
remaining activity [1]: 113% (inactive); fold change ([2]; stronger effect = lower value): 0.961 (inactive); fold change [2, 5]: 0.641; cell count [2, 6]: 8610; cell count [2, 7]: 8960; z-score [3]: 0.05 (inactive)

Which results are given for Clc1ccc(C2=CCCC3CCC2N3)cn1 (centres undefined)?
remaining activity [1]: 101% (inactive); fold change [2, 4]: 0.907 (inactive); fold change [2, 5]: 0.911; cell count [2, 6]: 9190; cell count [2, 7]: 10100; z-score [3]: 0.365 (inactive)

For Cc1ccc2c(c1)Cc1c(C(=O)NC3CCCCC3)nn(-c3ccc(Cl)cc3Cl)c1-2, which remaining activity [1] is on record?
The remaining activity was 103% (inactive).

And the fold change [2, 4]?
Its fold change is 0.986 (inactive).

What about the fold change [2, 5] of the same compound?
The fold change was 1.35.

And the cell count [2, 6]?
Its cell count is 8570.

What about the cell count [2, 7] of the same compound?
Its cell count is 8690.

What about the z-score [3] of the same compound?
The z-score was -0.01 (inactive).

Which results are given for COC1CCC2NC(C(=O)c3ccccc3)CC2C1 (centres undefined)?
remaining activity [1]: 86.6% (inactive); fold change [2, 4]: 1.14 (inactive); fold change [2, 5]: 0.708; cell count [2, 6]: 1500; cell count [2, 7]: 1320; z-score [3]: 0.23 (inactive)

What does the source list for CCCN[C@@H]1CCc2c(OC)cccc2[C@@H]1C?
remaining activity [1]: 99.1% (inactive); fold change [2, 4]: 0.939 (inactive); fold change [2, 5]: 1.14; cell count [2, 6]: 8780; cell count [2, 7]: 9360; z-score [3]: 0.12 (inactive)

Which remaining activity [1] does the source give for Cc1ccc2c(c1)Cc1c(C(=O)NN3CCCCC3)nn(-c3ccc(Cl)cc3Cl)c1-2 here?
Its remaining activity is 102% (inactive).

And the fold change [2, 4]?
Its fold change is 0.912 (inactive).

What about the fold change [2, 5] of the same compound?
The fold change was 1.23.

What about the cell count [2, 6] of the same compound?
The cell count was 5690.

And the cell count [2, 7]?
Its cell count is 6240.

What about the z-score [3] of the same compound?
Its z-score is -0.67 (inactive).

With O=C(O)Cc1cccnc1C(=O)O as the compound, how does the remaining activity [1] read?
The remaining activity was 108% (inactive).

And the fold change [2, 4]?
Its fold change is 0.98 (inactive).

What about the fold change [2, 5] of the same compound?
Its fold change is 0.669.

What about the cell count [2, 6] of the same compound?
Its cell count is 8790.

What about the cell count [2, 7] of the same compound?
The cell count was 8970.

And the z-score [3]?
Its z-score is 0.32 (inactive).

With CNCCc1cnc[nH]1 as the compound, how does the remaining activity [1] read?
The remaining activity was 101% (inactive).

What about the fold change [2, 4] of the same compound?
Its fold change is 0.965 (inactive).

And the fold change [2, 5]?
Its fold change is 0.943.

What about the cell count [2, 6] of the same compound?
The cell count was 9430.

And the cell count [2, 7]?
Its cell count is 9770.

What about the z-score [3] of the same compound?
The z-score was 0.115 (inactive).

Which results are given for CN1[C@@H]2CC[C@H]1CC(OC(=O)N1Cc3ccccc3NC1=O)C2 (some centres undefined)?
remaining activity [1]: 119% (inactive); fold change [2, 4]: 0.979 (inactive); fold change [2, 5]: 1.11; cell count [2, 6]: 8310; cell count [2, 7]: 8490; z-score [3]: 0.365 (inactive)

For CC[N+](CC)(CCCNC1=CC(=O)C(NCCC[N+](CC)(CC)Cc2ccccc2)=CC1=O)Cc1ccccc1, which remaining activity [1] is on record?
Its remaining activity is 81.3% (inactive).

And the fold change [2, 4]?
Its fold change is 0.951 (inactive).

And the fold change [2, 5]?
The fold change was 0.768.

And the cell count [2, 6]?
The cell count was 8950.

And the cell count [2, 7]?
Its cell count is 9410.

What about the z-score [3] of the same compound?
The z-score was -0.46 (inactive).

Which results are given for Cn1cc(C(=O)C(=O)N[C@H]2CN3CCC2CC3)c2ccccc21?
remaining activity [1]: 92.5% (inactive); fold change [2, 4]: 0.891 (inactive); fold change [2, 5]: 1.06; cell count [2, 6]: 8410; cell count [2, 7]: 9440; z-score [3]: 0.935 (inactive)

Which remaining activity [1] does the source give for CC(C(=O)OC1CC2CCC(C1)N2C)c1ccc(Br)cc1 (centres undefined) here?
Its remaining activity is 87.5% (inactive).

And the fold change [2, 4]?
Its fold change is 0.964 (inactive).

What about the fold change [2, 5] of the same compound?
The fold change was 0.964.

What about the cell count [2, 6] of the same compound?
The cell count was 8760.

What about the cell count [2, 7] of the same compound?
Its cell count is 9090.

What about the z-score [3] of the same compound?
Its z-score is -0.795 (inactive).

For CN(C(=O)Cc1ccc(Cl)c(Cl)c1)[C@H](CN1CCCC1)c1ccccc1, which remaining activity [1] is on record?
Its remaining activity is 98.2% (inactive).

What about the fold change [2, 4] of the same compound?
The fold change was 0.987 (inactive).

And the fold change [2, 5]?
Its fold change is 0.762.

What about the cell count [2, 6] of the same compound?
Its cell count is 7540.

And the cell count [2, 7]?
Its cell count is 7640.

What about the z-score [3] of the same compound?
Its z-score is -0.625 (inactive).

Which results are given for CN(C(=O)Cc1ccccc1)C(CN1CCCC1)c1ccccc1 (centres undefined)?
remaining activity [1]: 116% (inactive); fold change [2, 4]: 0.952 (inactive); fold change [2, 5]: 0.864; cell count [2, 6]: 8670; cell count [2, 7]: 9110; z-score [3]: 0.03 (inactive)

What does the source list for Cc1nnc2ccc(-c3cccc(C(F)(F)F)c3)nn12?
remaining activity [1]: 126% (inactive); fold change ([2]; stronger effect = lower value): 0.912 (inactive); fold change [2, 5]: 0.497; cell count [2, 6]: 9060; cell count [2, 7]: 9940; z-score [3]: 0.155 (inactive)

For C[C@H](N)Cc1cnc[nH]1, which remaining activity [1] is on record?
Its remaining activity is 92.3% (inactive).

What about the fold change [2, 4] of the same compound?
Its fold change is 0.997 (inactive).

What about the fold change [2, 5] of the same compound?
The fold change was 1.13.

What about the cell count [2, 6] of the same compound?
Its cell count is 9180.

What about the cell count [2, 7] of the same compound?
Its cell count is 9200.

What about the z-score [3] of the same compound?
The z-score was 0.12 (inactive).

Which results are given for O=C(O)CCC(CP(=O)(O)O)C(=O)O (centres undefined)?
remaining activity [1]: 113% (inactive); fold change [2, 4]: 0.917 (inactive); fold change [2, 5]: 0.521; cell count [2, 6]: 9040; cell count [2, 7]: 9860; z-score [3]: -0.22 (inactive)

Which results are given for c1cc(Cc2cnc[nH]2)ccn1?
remaining activity [1]: 105% (inactive); fold change [2, 4]: 0.985 (inactive); fold change [2, 5]: 1.35; cell count [2, 6]: 9560; cell count [2, 7]: 9710; z-score [3]: -0.25 (inactive)

What does the source list for CC1=C(O)C(=O)[C@@H]2O[C@@H]2C1=O?
remaining activity [1]: 113% (inactive); fold change [2, 4]: 0.983 (inactive); fold change [2, 5]: 1; cell count [2, 6]: 7990; cell count [2, 7]: 8130; z-score [3]: 0.005 (inactive)
